Experimental data as given in PubChem BioAssay AID1159580 (chemical genetic matrix, 2015).
Several values for one entry are separate records, joined by “and”; a condition that tells them apart may be missing. Equal values may be shown once. Hit rate of the full screen: of about 5,500 compounds, about 2,000 (36%) were called active. Roughly 18% stayed inconclusive and do not appear here. No stated cut-off is given here; in the data, active means normalized growth mostly below about 0.91 (no sharp cut-off); inconclusive means no clear call, values can overlap the other calls; inactive means mostly above about 0.92. This is one part of the list.

Assay: chemical genetic growth profiling, strain panel (AID 1159580);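 further: tested at 20 µM; growth read once vehicle control cultures reached saturation at 30 °C; 1 = growth at the plate median or of vehicle wells; lower values mean less growth of the strain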
Settings: S. cerevisiae deletion strains, growth OD

Measured: normalized growth

CCOC(=O)C(C)(C)Oc1ccc(Cl)cc1
inactive: locus YAL013W, strain DEP1, active compounds read low 1.01 and 0.989 | locus YAL021C, strain ccr4, active compounds read low 0.996 | locus YAL026C, strain drs2, active compounds read low 0.989 | locus YAL030W, strain snc1, active compounds read low 0.976 | locus YAL040C, strain CLN3, active compounds read low 0.985 | locus YBL061C, strain skt5, active compounds read low 0.978 | locus YBR009C, strain hhf1, active compounds read low 0.982 | locus YBR021W, strain FUR4, active compounds read low 0.988 | locus YBR023C, strain chs3, active compounds read low 0.985 | locus YBR171W, strain sec66, active compounds read low 0.973 | locus YBR229C, strain ROT2, active compounds read low 1.01 | locus YBR231C, strain swc5, active compounds read low 0.977 | locus YBR279W, strain paf1, active compounds read low 0.986 | locus YCL011C, strain gbp2, active compounds read low 0.991 | locus YCL016C, strain dcc1, active compounds read low 0.986 | locus YCL029C, strain bik1, active compounds read low 1 | locus YCL061C, strain MRC1, active compounds read low 0.98 | locus YCL069W, strain vba3, active compounds read low 0.981 | locus YCR088W, strain abp1, active compounds read low 0.984 | locus YDL005C, strain med2, active compounds read low 0.972 | locus YDL035C, strain GPR1, active compounds read low 1.01 | locus YDL040C, strain nat1, active compounds read low 0.979 | locus YDL074C, strain BRE1, active compounds read low 1.02 | locus YDL101C, strain DUN1, active compounds read low 0.999 | locus YDL134C, strain PPH21, active compounds read low 0.999 | locus YDL185W, strain tfp1, active compounds read low 1.01 | locus YDL192W, strain arf1, active compounds read low 1.01 | locus YDR001C, strain nth1, active compounds read low 0.983 | locus YDR069C, strain doa4, active compounds read low 0.984 | locus YDR101C, strain arx1, active compounds read low 0.99 | locus YDR137W, strain rgp1, active compounds read low 0.964 | locus YDR150W, strain NUM1, active compounds read low 1 | locus YDR159W, strain sac3, active compounds read low 0.945 | locus YDR162C, strain NBP2, active compounds read low 1.01 | locus YDR195W, strain ref2 0.954 | locus YDR297W, strain sur2, active compounds read low 0.982 | locus YDR318W, strain mcm21, active compounds read low 1 | locus YDR334W, strain swr1, active compounds read low 0.987 | locus YDR335W, strain msn5, active compounds read low 0.986 | locus YDR388W, active compounds read low 0.995 | locus YDR392W, strain spt3, active compounds read low 0.87 | locus YDR502C, strain sam2, active compounds read low 0.996 | locus YEL003W, strain gim4, active compounds read low 0.992 | locus YEL037C, strain rad23, active compounds read low 1.02 | locus YEL061C, strain CIN8 (second series), active compounds read low 0.981 | locus YEL061C, strain CIN8, active compounds read low 1.01 | locus YER002W, strain NOP16, active compounds read low 0.998 | locus YER015W, strain faa2, active compounds read low 0.971 | locus YER016W, strain bim1, active compounds read low 0.984 | locus YER110C, active compounds read low 0.992 | locus YER111C, strain swi4, active compounds read low 0.985 | locus YER155C, strain BEM2 (second series), active compounds read low 0.922 | locus YER155C, strain BEM2, active compounds read low 1 | locus YER167W, strain BCK2, active compounds read low 0.998 | locus YFR010W, strain ubp6, active compounds read low 1.01 | locus YGL078C, strain dbp3, active compounds read low 1.01 | locus YGL086W, strain mad1, active compounds read low 1 | locus YGL167C, strain pmr1, active compounds read low 0.975 | locus YGL173C, strain kem1, active compounds read low 0.984 | locus YGL227W, strain vid30, active compounds read low 0.975 | locus YGL240W, strain doc1, active compounds read low 0.949 | locus YGL248W, strain PDE1, active compounds read low 1.01 | locus YGL253W, strain hxk2, active compounds read low 1 | locus YGR078C, strain PAC10, active compounds read low 1.02 | locus YGR135W, strain pre9, active compounds read low 1 | locus YGR252W, strain gcn5, active compounds read low 0.993 | locus YHR013C, strain ard1, active compounds read low 1.02 | locus YHR027C, strain rpn1, active compounds read low 0.986 | locus YHR030C, strain SLT2, active compounds read low 1.01 and 0.939 | locus YHR079C, strain IRE1 (second series), active compounds read low 1 | locus YHR079C, strain IRE1, active compounds read low 0.946 | locus YHR094C, strain hxt1, active compounds read low 0.993 | locus YHR129C, strain ARP1, active compounds read low 1 | locus YHR142W, strain chs7, active compounds read low 0.993 | locus YHR200W, strain rpn10, active compounds read low 1 | locus YIL066C, strain RNR3, active compounds read low 1.01 | locus YIL073C, strain SPO22, active compounds read low 1.02 | locus YIL125W, strain kgd1, active compounds read low 0.998 | locus YIR030C, strain dcg1, active compounds read low 0.994 | locus YJL092W, strain hpr5, active compounds read low 0.978 | locus YJL095W, strain BCK1 (second series), active compounds read low 0.985 | locus YJL095W, strain BCK1, active compounds read low 0.986 and 0.943 | locus YJL115W, strain asf1, active compounds read low 0.965 | locus YJL129C, strain trk1, active compounds read low 0.973 | locus YJL134W, strain LCB3, active compounds read low 1 | locus YJL154C, strain vps35, active compounds read low 0.992 | locus YJL164C, strain tpk1, active compounds read low 0.985 | locus YJL166W, strain qcr8, active compounds read low 0.978 | locus YJL168C, strain set2, active compounds read low 0.997 | locus YJL187C, strain SWE1 (second series), active compounds read low 1.01 | locus YJL187C, strain SWE1, active compounds read low 0.97 | locus YJR043C, strain POL32, active compounds read low 1 | locus YJR066W, strain TOR1, active compounds read low 0.943
